aSyn yeast inh: rescues yeast growth from alpha-synuclein toxicity | Yeast expressing alpha-synuclein, growth rescue, BacTiter-Glo, 24 h | Potency, µM (top dose mostly 46.1 µM), actives largely listed as activators | hit rate 0.14% among 370,000; note: nearly all actives have a fitted effect of over 65% in size
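Screening used galactose-induced yeast with toxic alpha-synuclein levels, exposed to compound for 24 hr at 30 deg C. Cell growth, read with BacTiter-Glo luminescence, gave the measured signal.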
MmCpn inh: inhibitors of Methanococcus maripaludis chaperonin TRiC (MmCpn) | hit rate 0.031% among 330,000 | purified Mm-Cpn ATPase, ADP Transcreener TR-FRET | Potency, µM (series often up to 76.9 µM), actives largely listed as inhibitors; note: nearly all actives have a fitted effect of over 80% in size
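ATP (10 uM final) was added to archaeal chaperonin (25 nM final) after 10 min exposure to test compound at 37°C; after 30 min further incubation, ADP was detected by competitive TR-FRET.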
ClpP mod: qHTS Assay for Activators of ClpP; ATP-dependent Clp protease proteolytic subunit (Bacillus subtilis (strain 168)), P80244; purified B. subtilis ClpP, FRET peptide cleavage, 20 min; Potency, µM (titrated, usually from 57.5 µM); hit rate 1.9% among 340,000; active = well fitted falling curve with a large enough effect; inconclusive = small, poorly fitted or top-dose-only effect; inactive = no such curve, though single readings can be large or run the other way; note: the source files actives as falling curves though it sought activators and does not explain the sign; nearly all actives have a fitted effect of over 65% in size
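Purified B. subtilis ClpP, 10 microg/mL final in Tris/HCl pH8 with KCl, BSA, glycerol and Tween-20, cleaved an Abz/nitrotyrosine-quenched decapeptide. Fluorescence (ex 320, em 430) was read at 0 and 20 min at room temperature. Delta was normalized to 5.8 microM ADEP and DMSO/no-enzyme controls.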
TDP-43 yeast inh: rescues yeast growth from TDP-43 toxicity; hit rate 1.8% among 410,000; Potency, µM (top dose mostly 46.1 µM), usual class: activators; TDP-43 expressing yeast growth rescue, BacTiter-Glo, 24 h; AID 652104; note: nearly all actives have a fitted effect of over 50% in size
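Luminescence from BacTiter-Glo reports growth of TDP-43-expressing yeast after 24 hr at 30 deg C with compound. Cells were raffinose-pregrown to mid-log, then seeded in galactose medium at OD600=0.02.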
FUS suppressor: FUS proteinopathy suppression in yeast | S. cerevisiae FUS-expressing, growth rescue, OD600, 24 h | Potency, µM (doses to about 76.6 µM), hits mostly activators | hit rate 0.24% among 390,000; note: nearly all actives have a fitted effect of over 55% in size
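Galactose (2%) drives FUS expression in yeast precultured in raffinose; seeding density OD 0.005. Test compounds incubated 24hr at 30C and 99% humidity before absorbance at 600 nm was measured.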
Abeta rescue: A-beta toxicity reversal in yeast; yeast expressing A-beta42, growth rescue, OD600, 48 h; response scale: 0% DMSO, 100% iron-clioquinol control; Potency, µM (doses to about 46.1 µM), hits mostly activators; hit rate 0.063% among 410,000; AID 1347071; note: nearly all actives have a fitted effect of over 55% in size
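Yeast growth medium received pinned compounds, then yeast cells expressing toxic A-beta were added; plates incubated at 30 C for 48 hr. Growth read as absorbance at 600 nm, normalized to DMSO and equimolar FeCl3 plus clioquinol controls.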
Large screens that a line does not name were inactive. In the library only some 3.6% were active in any assay of this set; here they are far more common. Unless noted, calls come from the whole dose curve; as a rule, active = well fitted curve in the direction sought with a large enough effect; inconclusive = small, poorly fitted or top-dose-only effect, or another doubt; inactive = no such curve, though single readings can be large; an effect the other way counts as inactive or inconclusive.

COc1ccc(CNC(=O)c2cc3ccccn3n2)c(OC)c1	none (no result: aSyn yeast inh, MmCpn inh)
CCCC(=O)Nc1nc2nc(-c3ccccc3)cc(-c3ccccc3)n2n1	ClpP mod 12.6µM
CCn1c(-c2ccco2)n[nH]c1=S	ClpP mod inconclusive
Cc1nc([N+](=O)[O-])cn1CC(O)c1ccc2c(c1)OCCCO2 (stereo not drawn)	none (no result: MmCpn inh, TDP-43 yeast inh, FUS suppressor, Abeta rescue)
Oc1ccccc1C=NNC(=S)NC1CC2C=CC1C2 (stereo not drawn)	aSyn yeast inh inconclusive, TDP-43 yeast inh 13µM, Abeta rescue inconclusive (no result: MmCpn inh)
O=C(CSC1=NCCS1)Nc1ccc(S(=O)(=O)NC2CCCCC2)cc1	FUS suppressor 40µM
CCOC(=O)c1ccccc1Nc1cc(C)nc2nc(-c3ccco3)nn12	TDP-43 yeast inh inconclusive (no result: MmCpn inh)
CCCCN(C)c1ncnc2c1cnn2-c1cccc(Cl)c1	TDP-43 yeast inh 12.6µM (no result: aSyn yeast inh, MmCpn inh)
Cc1cc2cc3c(=O)[nH]c(=O)cc-3n(CC(O)C(O)C(O)CO)c2cc1C (stereo not drawn)	none (no result: MmCpn inh)
CC1=C(C(=O)OCc2ccccc2)N2C(=O)[C@@H](NC(=O)OCc3ccccc3)[C@H]2SC1	none (no result: aSyn yeast inh, MmCpn inh, TDP-43 yeast inh, FUS suppressor, Abeta rescue)
Cc1cc(SCC(=O)N2CCN(C(=O)c3ccco3)CC2)c(C)cc1Br	TDP-43 yeast inh 25.1µM
O=C(Cc1c(F)cccc1Cl)OCC(=O)N1CCc2ccccc21	TDP-43 yeast inh 11.2µM
Cc1ccccc1C(=O)Nc1ccccc1NC(=O)c1ccccc1Br	none
COCCn1c(SCC(=O)NNC(=O)c2ccccc2)nc2ccccc2c1=O	ClpP mod 28µM
CCOc1ccc2[nH]c(=O)c(CN(CCO)C(=O)c3ccc(F)cc3)cc2c1	ClpP mod 22µM
COc1ccc(OC)c(CCNC(=O)Cn2ccc3cc(S(=O)(=O)N4CCCCC4)ccc32)c1	FUS suppressor 35.5µM (no result: aSyn yeast inh, MmCpn inh)
O=C(Nc1nc(-c2ccc(S(=O)(=O)N3CCOCC3)cc2)cs1)c1ccccc1	MmCpn inh inconclusive
CCC(=O)Nc1cccc(-c2cn3ccsc3n2)c1	none
Cc1ccc(NC(=O)c2cc3c(=O)n(Cc4cccnc4)ccc3nc2C)cc1F	none (no result: aSyn yeast inh, MmCpn inh)
NC(=O)c1ccccc1NS(=O)(=O)Cc1ccc(Cl)cc1	ClpP mod 22µM
Cc1ccccc1Cn1cnc2c([N+](=O)[O-])c(C)c(C)cc21	TDP-43 yeast inh 13µM
CC(O)Cn1ccccc1=N (stereo not drawn)	ClpP mod 16µM
O=C(Oc1oc(-c2ccco2)nc1C=Nc1ccccc1)c1ccoc1	aSyn yeast inh inconclusive
Cn1c2c(c(=O)n3ncnc13)CCCC2	MmCpn inh inconclusive, ClpP mod 22µM
Cc1ccc(CNC(=O)C(C)n2c(=O)cc(-c3ccccc3)c3c(C)nn(C)c32)cc1 (stereo not drawn)	TDP-43 yeast inh 22µM (no result: aSyn yeast inh, MmCpn inh)
CCOC(=O)c1cccc(NC(=O)Cn2ncc3c4ccccc4n(Cc4ccccc4)c3c2=O)c1	none (no result: aSyn yeast inh, MmCpn inh)
CCOC(=O)N1C(=O)C[C@](Sc2ccc(OC)cc2)(C(=O)N(C)C)[C@H]1c1ccc(OC)cc1	none (no result: aSyn yeast inh, MmCpn inh, ClpP mod, TDP-43 yeast inh, Abeta rescue)
CCc1ccc(NC(=O)CSc2nc(=O)n(Cc3cccnc3)c3c2CCC3)cc1	none (no result: aSyn yeast inh, MmCpn inh)
CCCCCCc1c(O)c2ccccc2[nH]c1=O	ClpP mod 25µM
Cc1cc2cc3c(=O)[nH]c(=O)nc-3n(CC(O)C(O)C(O)CO)c2cc1C (stereo not drawn)	ClpP mod 35.5µM, TDP-43 yeast inh inconclusive (no result: MmCpn inh, FUS suppressor)
CCN(C(=O)C(NS(=O)(=O)c1ccc(Br)s1)c1ccccc1)c1ccc(C)c(C)c1 (stereo not drawn)	none (no result: aSyn yeast inh, MmCpn inh)
O=C(Cc1ccccc1[N+](=O)[O-])NCc1ccc2c(c1)OCO2	ClpP mod 32µM
C#CCOCCOCCOCCNc1nc(N2CCN(C(=O)CCCCCCCCCCNC(=O)[C@H](CO)n3cc(CCCSC)nn3)CC2)nc(N2CCN(C(=O)CCCCCCCCCCNC(=O)[C@H](CCCCN)n3cc(CCO)nn3)CC2)n1	TDP-43 yeast inh inconclusive, FUS suppressor 13µM
O=C(CSc1nc(=O)n(CCN2CCOCC2)c2c1CCC2)Nc1ccc(Cl)c(Cl)c1	none (no result: aSyn yeast inh, MmCpn inh)

Compound activity deposited in PubChem by National Center for Advancing Translational Sciences (NCATS).
